# Test results published in PMC7862700, “An all-to-all approach to the identification of sequence-specific readers for epigenetic DNA modifications on cytosine”.
# Key:
# Assay in all cases: DAPPL (digital affinity profiling via proximity ligation, sequencing); 10 mM Tris-HCl pH 7.5, 50 mM NaCl, 1 mM DTT, 4% glycerol, room temperature, 30 min; GST-TFs on glutathione beads, 16-mer random dsDNA library, 0.1% formaldehyde crosslink after washing; high values mean tight binding
# Settings in all cases: protein: recombinant; tags: N-terminal GST; dsDNA, one strand shown
# FLI1 = biological target: T1, FLI1 (Homo sapiens, UniProt Q01543 1-452)
# T1 sequence: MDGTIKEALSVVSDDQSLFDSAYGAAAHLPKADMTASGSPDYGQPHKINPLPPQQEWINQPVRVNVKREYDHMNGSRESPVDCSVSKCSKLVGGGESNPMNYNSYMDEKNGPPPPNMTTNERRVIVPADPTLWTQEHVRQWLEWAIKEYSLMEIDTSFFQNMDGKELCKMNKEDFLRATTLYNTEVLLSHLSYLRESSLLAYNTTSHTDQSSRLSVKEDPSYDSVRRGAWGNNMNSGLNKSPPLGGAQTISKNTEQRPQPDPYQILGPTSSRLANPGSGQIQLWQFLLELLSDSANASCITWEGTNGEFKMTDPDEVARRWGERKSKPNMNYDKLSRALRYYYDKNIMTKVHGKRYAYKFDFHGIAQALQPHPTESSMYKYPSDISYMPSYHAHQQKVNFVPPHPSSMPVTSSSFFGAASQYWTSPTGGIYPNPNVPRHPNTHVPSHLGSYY
# Method in brief: (§1)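 Sequencing on an Illumina NextSeq500 followed washing, crosslinking with 0.1% formaldehyde, proximity ligation (BsaI/T4 ligase, 1 h, 37 °C) and PCR amplification of pools that had been incubated for 30 min at room temperature with 200 nmole of a random double-stranded 16-mer DNA library in Tris/NaCl/DTT/glycerol buffer. Each pool held DNA-barcoded human transcription factors, expressed in yeast as GST fusions and captured on glutathione beads, plus a tag-only sample. Binding signal is a hexamer's read frequency for a factor divided by its frequency in the tag-only sample.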
# ELK1 = biological target: T2, ELK1 (Homo sapiens, UniProt P19419 1-428)
# T2 sequence: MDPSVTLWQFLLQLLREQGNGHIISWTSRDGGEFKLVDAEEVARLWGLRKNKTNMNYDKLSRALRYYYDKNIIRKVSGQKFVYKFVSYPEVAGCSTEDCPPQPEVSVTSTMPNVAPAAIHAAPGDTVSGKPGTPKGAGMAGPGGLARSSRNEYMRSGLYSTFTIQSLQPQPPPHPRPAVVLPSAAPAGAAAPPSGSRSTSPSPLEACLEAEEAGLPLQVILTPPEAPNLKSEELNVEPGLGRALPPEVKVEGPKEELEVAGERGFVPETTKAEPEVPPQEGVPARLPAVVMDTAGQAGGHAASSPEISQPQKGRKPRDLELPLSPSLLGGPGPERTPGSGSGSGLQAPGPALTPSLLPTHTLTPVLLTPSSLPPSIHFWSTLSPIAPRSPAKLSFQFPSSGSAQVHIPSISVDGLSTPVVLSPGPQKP
# Method in brief: as §1
# GABPA = biological target: T3, GABPA (Homo sapiens, UniProt Q06546 1-454)
# T3 sequence: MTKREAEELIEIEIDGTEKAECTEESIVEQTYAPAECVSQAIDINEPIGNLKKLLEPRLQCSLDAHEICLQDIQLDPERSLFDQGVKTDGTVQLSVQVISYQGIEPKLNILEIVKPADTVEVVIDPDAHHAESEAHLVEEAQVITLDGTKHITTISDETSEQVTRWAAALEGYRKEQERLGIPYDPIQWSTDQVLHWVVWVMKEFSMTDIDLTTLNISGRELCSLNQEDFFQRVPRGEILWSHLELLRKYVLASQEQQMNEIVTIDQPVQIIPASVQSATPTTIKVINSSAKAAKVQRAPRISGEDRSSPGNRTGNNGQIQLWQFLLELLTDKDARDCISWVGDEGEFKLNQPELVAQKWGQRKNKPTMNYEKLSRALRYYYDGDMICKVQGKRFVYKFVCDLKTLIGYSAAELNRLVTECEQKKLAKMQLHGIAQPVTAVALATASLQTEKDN
# Method in brief: as §1
# ERG = biological target: T4, ERG (Homo sapiens, UniProt P11308 1-479)
# T4 sequence: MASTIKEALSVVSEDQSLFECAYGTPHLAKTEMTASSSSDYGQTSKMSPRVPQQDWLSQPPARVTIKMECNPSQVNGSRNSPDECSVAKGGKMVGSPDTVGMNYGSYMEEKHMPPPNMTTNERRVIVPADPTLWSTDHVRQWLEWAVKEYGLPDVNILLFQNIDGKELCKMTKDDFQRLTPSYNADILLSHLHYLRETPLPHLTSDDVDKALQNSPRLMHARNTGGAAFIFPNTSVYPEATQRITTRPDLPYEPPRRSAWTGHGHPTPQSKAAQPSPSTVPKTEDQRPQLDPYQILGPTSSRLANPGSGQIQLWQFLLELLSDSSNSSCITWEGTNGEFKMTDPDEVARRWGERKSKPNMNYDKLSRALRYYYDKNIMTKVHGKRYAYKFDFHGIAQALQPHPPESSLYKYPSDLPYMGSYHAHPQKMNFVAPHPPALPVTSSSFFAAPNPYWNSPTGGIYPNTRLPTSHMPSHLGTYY
# Method in brief: as §1
# ELF1 = ELF1 (Homo sapiens, UniProt P32519 1-619)
# Chain of ELF1 (P32519 whole entry): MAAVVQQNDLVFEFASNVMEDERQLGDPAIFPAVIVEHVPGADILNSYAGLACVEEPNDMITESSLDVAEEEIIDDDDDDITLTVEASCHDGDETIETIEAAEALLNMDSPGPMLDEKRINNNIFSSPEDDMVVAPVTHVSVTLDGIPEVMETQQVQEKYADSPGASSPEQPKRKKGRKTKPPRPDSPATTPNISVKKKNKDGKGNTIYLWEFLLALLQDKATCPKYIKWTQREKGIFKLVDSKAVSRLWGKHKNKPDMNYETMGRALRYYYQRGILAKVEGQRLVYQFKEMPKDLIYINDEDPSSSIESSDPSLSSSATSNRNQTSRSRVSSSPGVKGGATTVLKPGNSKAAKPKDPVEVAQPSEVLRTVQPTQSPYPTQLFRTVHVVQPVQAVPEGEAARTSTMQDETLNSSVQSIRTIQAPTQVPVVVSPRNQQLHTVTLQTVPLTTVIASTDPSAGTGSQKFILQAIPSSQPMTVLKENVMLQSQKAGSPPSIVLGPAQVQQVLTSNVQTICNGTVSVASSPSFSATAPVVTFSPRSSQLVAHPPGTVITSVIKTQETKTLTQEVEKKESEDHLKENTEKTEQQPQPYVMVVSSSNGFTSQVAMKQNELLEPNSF
# Method in brief: as §1
# EHF = biological target: T5, EHF (Homo sapiens, UniProt Q9NZC4 1-300)
# T5 sequence: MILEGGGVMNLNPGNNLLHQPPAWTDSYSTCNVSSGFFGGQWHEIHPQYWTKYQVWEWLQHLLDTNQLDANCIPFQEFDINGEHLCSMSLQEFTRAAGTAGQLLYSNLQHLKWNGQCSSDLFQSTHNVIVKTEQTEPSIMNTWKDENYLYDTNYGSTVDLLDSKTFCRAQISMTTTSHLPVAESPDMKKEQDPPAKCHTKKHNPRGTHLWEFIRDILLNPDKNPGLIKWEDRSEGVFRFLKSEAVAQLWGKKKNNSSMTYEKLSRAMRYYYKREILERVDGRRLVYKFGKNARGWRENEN
# Method in brief: as §1
# SPI1 = SPI1 (Homo sapiens, UniProt P17947 1-270)
# Method in brief: as §1
# SPIB = SPIB (Homo sapiens, UniProt Q01892 1-262)
# Chain of SPIB (Q01892 whole entry): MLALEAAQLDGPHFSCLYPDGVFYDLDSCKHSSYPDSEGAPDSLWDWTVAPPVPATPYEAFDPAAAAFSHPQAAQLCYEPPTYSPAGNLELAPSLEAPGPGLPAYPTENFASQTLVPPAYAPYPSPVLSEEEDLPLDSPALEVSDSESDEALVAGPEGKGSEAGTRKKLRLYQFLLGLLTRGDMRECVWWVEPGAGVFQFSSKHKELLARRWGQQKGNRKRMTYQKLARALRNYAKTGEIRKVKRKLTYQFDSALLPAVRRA
# Method in brief: as §1
# ELK3 = biological target: T6, ELK3 (Homo sapiens, UniProt P41970 1-407)
# T6 sequence: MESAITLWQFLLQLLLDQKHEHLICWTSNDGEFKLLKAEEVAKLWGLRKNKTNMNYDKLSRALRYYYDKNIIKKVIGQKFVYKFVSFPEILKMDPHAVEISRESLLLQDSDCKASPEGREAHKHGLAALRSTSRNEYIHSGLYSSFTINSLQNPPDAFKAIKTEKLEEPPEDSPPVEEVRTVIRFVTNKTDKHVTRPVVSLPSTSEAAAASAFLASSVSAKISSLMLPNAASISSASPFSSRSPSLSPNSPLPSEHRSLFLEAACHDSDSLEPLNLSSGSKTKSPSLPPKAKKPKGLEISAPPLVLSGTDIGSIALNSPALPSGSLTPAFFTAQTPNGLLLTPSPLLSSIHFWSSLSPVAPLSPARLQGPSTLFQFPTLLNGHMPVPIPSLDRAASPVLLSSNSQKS
# Method in brief: as §1
sequence,measurement,setting,value
CCCCTC,binding signal,FLI1,"1.48 fold enrichment (6-mer frequency, TF over GST control)"
same,binding signal,ELK1,"1.29 fold enrichment (6-mer frequency, TF over GST control)"
same,binding signal,GABPA,"1.45 fold enrichment (6-mer frequency, TF over GST control)"
same,binding signal,ERG,"1.28 fold enrichment (6-mer frequency, TF over GST control)"
same,binding signal,ELF1,"1.43 fold enrichment (6-mer frequency, TF over GST control)"
same,binding signal,EHF,"1.31 fold enrichment (6-mer frequency, TF over GST control)"
same,binding signal,SPI1,"1.39 fold enrichment (6-mer frequency, TF over GST control)"
same,binding signal,SPIB,"1.55 fold enrichment (6-mer frequency, TF over GST control)"
same,binding signal,ELK3,"1.37 fold enrichment (6-mer frequency, TF over GST control)"
